# The list is not random: actives were taken first. Their share in the collection is about 9.2%.
# Rab9 prom act: activates the Rab9 promoter; Huh7 Rab9 promoter-luciferase reporter, luminescence, 24 h; Potency, µM (top dose mostly 9.22 µM), for the others: at the highest dose activation, negative = inhibition, most hits filed as activators; hit rate 2.8% among 320,000; note: % of control where 0% means no effect; nearly all actives have a fitted effect of over 60% in size
#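 Quantitative HTS format; Huh7 Rab9-luciferase reporter cells (1500/well) receive compound 2 h post-plating, incubate 24 h at 37 °C, then get luciferase reagent for 10 min before luminescence reading.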
# ELG1 genotox: induces genotoxicity in HEK293T cells with luciferase-tagged ELG1; HEK293T ELG1-luciferase reporter, luminescence, 16 h; Potency, µM (top dose mostly 46 µM), without a hit: at the top dose activity change, positive = activation, hits mostly activators; hit rate 1.3% among 330,000; AID 504466; note: % of control where 0% means no effect; nearly all actives have a fitted effect of over 60% in size
#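 DMSO vehicle served as control against compound-treated ELG1-luciferase HEK293T cells; exposure lasted 16 hr at 37 °C and 5% CO2, followed by ONE-Glo luminescence detection after 30 min.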
# SMN2 splice enh: enhancers of SMN2 splice variant expression; HEK293 SMN2-luciferase splicing reporter, luminescence, 30-36 h; Potency, µM (series often up to 46.1 µM), for inactives: top-dose activity change, positive = activation, most hits filed as activators; hit rate 2.8% among 210,000; AID 1458; note: % of control where 0% means no effect; nearly all actives have a fitted effect of over 55% in size
#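 HEK293 cells carry an SMN2 minigene-luciferase reporter in which exon 7 inclusion puts luciferase in frame. Cells were seeded at 2000 cells/well, attached for 10-12 hours, then exposed to compounds for 30-36 hours at 37C before ONE-Glo luminescence.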
# ELG1 repair inh: inhibitors of ELG1-dependent DNA repair in HEK293T cells | HEK293T ELG1-luciferase reporter, luminescence, 16 h; DNA damage induced by 5-fluorouridine | Potency, µM (top dose mostly 46.1 µM), without a hit: at the top dose activity change, negative = inhibition, actives largely listed as inhibitors | hit rate 2.3% among 330,000; note: % is set by controls: 0 for no effect and ±100 for the full control effect; nearly all actives have a fitted effect of over 55% in size
#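 Overnight (16 hr) co-exposure of 2,000 cells/well to 5-fluorouridine and compound at 37 °C preceded detection. Luciferase was quantified via ONE-Glo luminescence; loss of signal denotes inhibition.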
# NPC1 prom act: activators of NPC1 promoter | Huh7 NPC1 promoter luciferase reporter, 24 h | Potency, µM (highest dose often 9.22 µM), inactives show at the top dose activation, hits mostly activators | hit rate 2.4% among 320,000 | AID 485313; note: % of control where 0% means no effect; nearly all actives have a fitted effect of over 60% in size
#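 Readout is luciferase luminescence, reflecting NPC1 promoter activation in stably transfected Huh7 cells after 24 h compound exposure at 37 °C in reduced-serum medium with 10% FBS.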
# FLuc modulator: counter-screen for miR-21 project: firefly luciferase inhibitors or activators | P08659 | purified FLuc, Km substrates, luminescence inhibition | Potency, µM (doses to about 57.5 µM), for inactives: top-dose activity change, negative = inhibition, actives largely listed as inhibitors | hit rate 6.9% among 360,000;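 note: plate controls were vehicle for no effect and reference inhibitor for full effect; nearly all actives have a fitted effect of over 55% in size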
# Target sequence (P08659 whole entry, looked up): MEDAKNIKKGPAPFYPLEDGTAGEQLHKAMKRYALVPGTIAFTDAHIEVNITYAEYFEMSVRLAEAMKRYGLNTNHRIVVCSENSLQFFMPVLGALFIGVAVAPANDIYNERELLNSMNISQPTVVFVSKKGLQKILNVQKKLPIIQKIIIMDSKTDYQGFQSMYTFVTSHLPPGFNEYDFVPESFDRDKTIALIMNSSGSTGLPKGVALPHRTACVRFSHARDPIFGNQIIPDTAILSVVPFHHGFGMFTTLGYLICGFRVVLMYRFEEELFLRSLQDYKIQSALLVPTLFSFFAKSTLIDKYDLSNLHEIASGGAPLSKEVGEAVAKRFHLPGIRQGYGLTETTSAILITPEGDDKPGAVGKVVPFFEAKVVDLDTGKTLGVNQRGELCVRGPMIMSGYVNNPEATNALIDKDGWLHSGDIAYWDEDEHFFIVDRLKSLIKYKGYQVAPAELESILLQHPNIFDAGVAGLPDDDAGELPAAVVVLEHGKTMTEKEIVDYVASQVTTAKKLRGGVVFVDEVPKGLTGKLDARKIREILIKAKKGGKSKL
#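 Purified P. pyralis luciferase (10nM final) with 10uM D-luciferin and 10uM ATP (Km levels) in 50mM Tris acetate pH 7.5, 10mM Mg acetate, 0.01% Tween-20, 0.05% BSA; qHTS 6-point titration, ~60 µM downward; luminescence read.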
# Starred values were filed as active, the others as inactive; ? = inconclusive; . = not tested or not shown; ! = not active in a repeat; [ ] = another dose, or the depositor's remark. Calls come from the whole dose curve; as a rule, active = well fitted curve in the direction sought with a large enough effect; inconclusive = small, poorly fitted or top-dose-only effect, or another doubt; inactive = no such curve, though single readings can be large; an effect the other way counts as inactive or inconclusive. Potency is the fitted concentration of half-maximal effect.
SMILES,Rab9 prom act,ELG1 genotox,SMN2 splice enh,ELG1 repair inh,NPC1 prom act,FLuc modulator
COc1ccc(CCNC(=O)c2c(C)nn(-c3ccc(F)cc3)c2-n2cccc2)c(OC)c1OC,.,.,.,.,.,-14%
COc1ccc(C(=O)Nc2nc3ccccc3s2)cc1,0.28µM*,-5%,.,?,0.63µM*,0.24µM*
CCc1c(C)sc2nc3c(C(=O)N4CCOCC4)cc(C(=O)c4ccccc4O)cn3c(=O)c12,-15%,-12%,-15%,?,2%,-12%
O=C(/C=C/c1ccc(F)cc1)c1cc(Br)ccc1O,10%,8%,.,?,12%,?
Cc1cccc(CC(=O)Nc2ccc3nc(N4CCC(C)CC4)cc(C)c3c2)c1,.,.,-26%,.,.,3%
O=C(NCCCSc1ccccc1)c1cc(Cl)ccc1O,-10%,?,.,3%,-3%,11µM*
CCOc1c([N+](=O)[O-])cc2c(C)c(C(=O)N3CCN(C)CC3)oc2c1OCC,-1%,1%,.,-2%,3%,5%
Cc1nc2ccccc2c(=O)n1/N=C/c1ccccc1O,1%,14%,.,?,2%,?
COC(=O)C1=C(C(=O)OC)[C@@H]2N(C)c3ccc(OC)cc3[C@@]23C[C@@H](C(=O)OC)N(S(=O)(=O)c2ccc(C#N)cc2)C3=N1,.,.,-1%[9.22 µM],.,.,.
Cc1ccc(C)c(NC(=O)Cn2c(=O)n(Cc3nc(C)no3)c(=O)c3cc4c(cc32)OCO4)c1,.,.,.,.,.,2%
CNC(=O)C(=O)NCCN1CCN(C(=O)c2ccc([N+](=O)[O-])cc2)CC1,-12%,6%,.,11%,5%,-4%
COc1ccc(CNC(=O)c2ccc3ccccc3n2)cc1,15%,13%,.,?,14%,27µM*
O=C(Nc1cccc(F)c1)N1CCC2(CC1)CCN(C(=O)c1cc(C(F)(F)F)cc(C(F)(F)F)c1)CC2,.,.,-7%,.,.,.
Cc1cc2cc(OCC(=O)O)ccc2n1C,1%,-2%,13%,12%,-1%,-14%
CC1CCN(S(=O)(=O)c2ccc3c(c2)N(CC(=O)NC(C)(C)C)C(=O)CS3)CC1,.,.,-14%,.,.,-9%
O=C(Cc1ccccc1)Nc1ccc2c(c1)C(=O)N(CC1CCCO1)C2=O (stereo not given),6%,0%,3%,8%,-3%,?
C=C1C=C(C(F)F)n2ncc(C(=O)NCc3ccccc3C(F)(F)F)c2N1,.,.,.,.,.,-1%
Cc1cc2c(cc1C)NC(CC(=O)Nc1ccccc1SC(F)(F)F)C(=O)N2 (stereo not given),.,.,-3%,.,.,4%
O=C(O)c1cccc(S(=O)(=O)Nc2ccc(OCc3ccccc3)cc2)c1,-3%,-4%,.,3%,1%,-8%
COc1ccc(-c2nn(-c3ccccc3)cc2C(=O)Nc2cccc(S(=O)(=O)NC3=NCCC3)c2)cc1,.,-4%,.,23µM*,.,.
CC(C)(C)c1ccc(-n2ncc3c2CCCC3NC(=O)c2csnn2)cc1 (stereo not given),-5%,-4%,.,4%,-7%,-5%
O=C1NN(c2ccccc2)C(=O)/C1=C/c1cccs1,-10%,1%,3%,?,-4%,19µM*
CC(C)c1nc2oc3c(NCC4CCCO4)ncnc3c2c2c1CCC2 (stereo not given),12%,-3%,?,16µM*,-2%,0%
O=C(CSc1nc(-c2ccccc2)nc2ccccc12)Nc1cccc(C(=O)O)c1,2%,3%,8%,-8%,-4%,19µM*
CCc1ccc(NC(=O)CCn2c(-c3ccc(OC)cc3)cc(C(C)=O)c2C)cc1,.,.,.,.,.,-1%
SMILES,Rab9 prom act,ELG1 genotox,SMN2 splice enh,ELG1 repair inh,NPC1 prom act,FLuc modulator
CSc1nc(N)nc(SCC(=O)C23CC4CC(CC(C4)C2)C3)c1C#N,0%,-6%,-47%,21µM*,-1%,3%
CCOC(=O)N1CCN(c2nc(-c3ccc(F)cc3)cs2)CC1,-2%,?,?,0%,-3%,19µM*
CN(C)c1ccc(C=Nc2ccccc2)cc1,1%,-1%,-8%,?,-1%,0.43µM*
CCc1n[n+](CC(=O)c2ccccc2)c(N)s1,0.5µM*,?,4µM*,?,0.32µM*,2.4µM*
Cc1ccc(S(=O)(=O)N2CCOCC2)cc1NC(=O)COC(=O)c1ccc(Cl)nc1,.,-1%,.,1%,.,.
O=c1cccccc1NN=C1CCCCCC1,3.2µM*,15µM*,.,?,2.2µM*,6µM*
CN1/C(=C\C(=O)c2cccc([N+](=O)[O-])c2)Sc2ccccc21,2µM*,9.2µM*,.,?,1.3µM*,1.3µM*
COc1ccc(NC(=S)NCc2cccnc2)cc1,-7%,4%,.,13%,-3%,-2%
COc1ccc(-c2nc3ccccc3n2OC(C)C(=O)O)cc1 (stereo not given),0%,?,.,?,-2%,11µM*
COc1cccc(C2C(C(N)=O)=C(C)Nc3nc(-c4ccccc4Cl)nn32)c1 (stereo not given),-1%,18µM*,?,?,-4%,1%
COc1ccc(CNC(=O)CN(C(=O)CCC(=O)Nc2nccs2)c2ccccc2C)cc1,-1%,-6%,.,7%,0%,0%
CCc1ccc(NC(=O)CCCc2nc(-c3ccco3)no2)cc1,.,.,.,.,.,-12%
Cc1ccc(N(C(=O)CNC(=O)c2ccco2)C(C(=O)NC2CCCCC2)c2cccnc2)cc1C (stereo not given),-2%,-5%,.,1%,-3%,0%
COc1ccc(OC)c(NC(=O)Nc2ccc3c(c2)OCO3)c1,8%,0%,.,0%,4%,27µM*
O=C(Cc1nc2ccccc2s1)c1ccc(O)cc1O,3.2µM*,?,?,?,3.2µM*,?
O=C(O)c1cc(NN=Nc2cccc([N+](=O)[O-])c2)cc([N+](=O)[O-])c1,-2%,1%,.,-2%,-5%,?
Cc1cc2c(=O)c(C(=O)c3ccncc3)cn(CC(=O)Nc3cccc(C)c3C)c2cc1C,.,.,.,.,.,0%
CCc1nnc(NS(=O)(=O)c2ccc(N/C=C\C(=O)c3ccc(F)cc3)cc2)s1,-3%,0%,-1%,-6%,3%,19µM*
CCc1cccc(C)c1NC(=O)CN1C(=O)C2(SCC(=O)N2c2cc(C)cc(C)c2)c2ccccc21 (stereo not given),.,.,.,.,.,4%
COCCn1c(=S)[nH]c2cc(C(=O)N3CCN(Cc4ccc5c(c4)OCO5)CC3)ccc2c1=O,-24%,1%,-43%,5.2µM*,-23%,-4%
N#Cc1ccc(CN2CCCC3(CCN(C(=O)c4csnn4)CC3)C2)cc1,.,.,-12%,.,.,.
COc1ccc(S(=O)(=O)N(C)C)cc1NC(=O)COC(=O)C1CC1,.,3%,.,15%,.,.
COc1ccccc1C(=O)NNC(=O)c1cccc(C)c1,?,?,.,?,?,12µM*
Cc1cc(NC(=O)c2ccc3[nH]c(C)c(C)c3c2)ccn1,-1%,-5%,.,6%,0%,15µM*

# High-throughput results as filed in PubChem.
